Results filed as inconclusive are left out. Calls of active or inactive are those of the source. Unless noted, calls follow the shape of the dose curve; as a rule, active = well fitted curve in the direction sought with a large enough effect in the repeat runs; inconclusive = weak or mixed curves; inactive = no such curve, though single readings can be large; an effect the other way counts as inactive or inconclusive.
How the values were obtained:
[1] = qHTS assay to identify small molecule antagonists of the estrogen related receptor (ERR) signaling pathway from Tox21 library - cell viability counter screen (AID 1224834); also: nearly all actives have a fitted effect of over 30% in size
Summary of the method: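 In this quantitative HTS format, ERR cells receive compounds in DMSO and are incubated for 17.5 h at 37 C. Live-cell protease activity is then detected with CellTiter-Fluor.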

[2] = target: Luciferin 4-monooxygenase (Photinus pyralis) (UniProt P08659); test: qHTS assay to identify small molecule inhibitors of firefly luciferase (AID 1224835); also: nearly all actives have a fitted effect of over 25% in size
Sequence of Luciferin 4-monooxygenase (Photinus pyralis) (P08659 whole entry, looked up): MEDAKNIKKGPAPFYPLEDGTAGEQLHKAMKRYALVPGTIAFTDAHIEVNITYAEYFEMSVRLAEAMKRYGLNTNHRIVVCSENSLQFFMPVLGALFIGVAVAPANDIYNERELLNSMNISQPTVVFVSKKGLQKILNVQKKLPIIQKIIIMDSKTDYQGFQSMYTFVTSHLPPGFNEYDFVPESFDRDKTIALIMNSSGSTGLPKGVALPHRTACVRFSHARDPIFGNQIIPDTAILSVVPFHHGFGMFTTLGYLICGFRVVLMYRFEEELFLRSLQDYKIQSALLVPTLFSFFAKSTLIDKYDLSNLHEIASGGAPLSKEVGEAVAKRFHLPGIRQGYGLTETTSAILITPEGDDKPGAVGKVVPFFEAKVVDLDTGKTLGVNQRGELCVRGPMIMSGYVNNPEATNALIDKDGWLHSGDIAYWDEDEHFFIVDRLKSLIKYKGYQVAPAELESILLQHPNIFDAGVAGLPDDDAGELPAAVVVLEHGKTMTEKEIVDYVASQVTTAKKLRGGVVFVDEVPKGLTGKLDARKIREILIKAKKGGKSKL
Summary of the method: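 Biochemical qHTS: compounds run as interplate titrations against purified firefly enzyme, with D-luciferin and ATP each at its KM concentration. Light output recorded by CCD imaging.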

[3] = qHTS assay to identify small molecule antagonists of the constitutive androstane receptor (CAR) signaling pathway - cell viability counter screen (AID 1224837); also: nearly all actives have a fitted effect of over 45% in size
Summary of the method: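 In quantitative HTS format, compounds at 15 concentrations were applied to HepG2 cells double-transfected with hCAR and CYP2B6-2.2kb under 50 nM CITCO stimulation; live-cell protease activity was read after 23 hr via CellTiter-Fluor.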

[4] = target: Nuclear receptor subfamily 1 group I member 3 (Homo sapiens) (UniProt Q14994); test: qHTS assay to identify small molecule antagonists of the constitutive androstane receptor (CAR) signaling pathway (AID 1224838); also: nearly all actives have a fitted effect of over 40% in size
Sequence of Nuclear receptor subfamily 1 group I member 3 (Homo sapiens) (Q14994 whole entry, looked up): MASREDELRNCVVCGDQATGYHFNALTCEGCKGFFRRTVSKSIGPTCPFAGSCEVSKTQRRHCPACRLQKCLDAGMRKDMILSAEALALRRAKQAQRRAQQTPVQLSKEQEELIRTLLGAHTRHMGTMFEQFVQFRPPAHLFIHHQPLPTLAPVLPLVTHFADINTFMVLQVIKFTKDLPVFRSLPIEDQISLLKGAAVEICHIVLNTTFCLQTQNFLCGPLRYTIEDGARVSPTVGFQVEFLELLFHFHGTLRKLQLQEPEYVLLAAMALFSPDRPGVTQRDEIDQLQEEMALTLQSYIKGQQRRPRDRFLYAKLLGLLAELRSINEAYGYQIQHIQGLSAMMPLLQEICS
Summary of the method: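 CITCO-stimulated (50 nM final) HepG2 cells stably transfected with hCAR and CYP2B6-2.2kb luciferase were exposed to compounds at 15 concentrations for 24 h at 37 C/5% CO2. A luciferase reagent was added and luminescence recorded after 30 min.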

[5] = target: Nuclear receptor subfamily 1 group I member 3 (Homo sapiens) (UniProt Q14994); test: qHTS assay to identify small molecule agonists of the constitutive androstane receptor (CAR) signaling pathway (AID 1224839); also: nearly all actives have a fitted effect of over 15% in size; also: potency is read from the fitted curve at half-maximal effect;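 as to activation: HepG2 cells stably carrying human CAR and a CYP2B6 luciferase reporter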
Summary of the method: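 Double-stable HepG2 cells (hCAR, CYP2B6-2.2kb) seeded 4 h before compound addition. Exposure 24 h with 0.75 uM PK11195 final. Luciferase detected by ONE-Glo.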

[6] = qHTS assay to identify small molecule antagonists of the estrogen related receptor signaling pathway with the pleiotropic PPARgamma coactivator (PGC) from Tox21 10K library - cell viability counter screen (AID 1224840; active = well fitted cell-killing curve with a large enough effect in the repeat runs, not every such curve was filed as active; also: nearly all actives have a fitted effect of over 40% in size)
Summary of the method: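 Viability counter screen, PGC/ERR cells: 17.5 h compound exposure at 37 C, CellTiter-Fluor fluorescence endpoint.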

[7] = qHTS assay to identify small molecule antagonists of the estrogen related receptor signaling pathway with the pleiotropic PPARgamma coactivator (PGC) from Tox21 10K library (AID 1224841; call rule not given here; also: actives are mostly falling curves and most rising ones were filed inactive; nearly all actives have a fitted effect of over 50% in size; also: potency is read from the fitted curve at half-maximal effect)
Summary of the method: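 In the PGC/ERR line, DMSO solutions of test chemicals are pin-delivered to 2,000 cells/well six hours after dispensing. Following eighteen hours' incubation, One-Glo reagent is added and luminescence recorded.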

[8] = qHTS assay to identify small molecule agonists of the estrogen related receptor signaling pathway with the pleiotropic PPARgamma coactivator (PGC) from Tox21 10K library (AID 1224842); also: nearly all actives have a fitted effect of over 15% in size
Summary of the method: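 PGC/ERR reporter cell line, 2,000 cells per well, incubated 6 h at 37 C before 23 nL compound in DMSO was added. After 18 h at 37 C, One-Glo luminescence read following 30 min at room temperature.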

[9] = target: Thyrotropin receptor (Homo sapiens) (UniProt P16473); test: qHTS assay to identify small molecule agonists of the thyroid stimulating hormone receptor (TSHR) signaling pathway (AID 1224843; calls by dose curve; also: nearly all actives have a fitted effect of over 45% in size)
Sequence of Thyrotropin receptor (Homo sapiens) (P16473 whole entry, looked up): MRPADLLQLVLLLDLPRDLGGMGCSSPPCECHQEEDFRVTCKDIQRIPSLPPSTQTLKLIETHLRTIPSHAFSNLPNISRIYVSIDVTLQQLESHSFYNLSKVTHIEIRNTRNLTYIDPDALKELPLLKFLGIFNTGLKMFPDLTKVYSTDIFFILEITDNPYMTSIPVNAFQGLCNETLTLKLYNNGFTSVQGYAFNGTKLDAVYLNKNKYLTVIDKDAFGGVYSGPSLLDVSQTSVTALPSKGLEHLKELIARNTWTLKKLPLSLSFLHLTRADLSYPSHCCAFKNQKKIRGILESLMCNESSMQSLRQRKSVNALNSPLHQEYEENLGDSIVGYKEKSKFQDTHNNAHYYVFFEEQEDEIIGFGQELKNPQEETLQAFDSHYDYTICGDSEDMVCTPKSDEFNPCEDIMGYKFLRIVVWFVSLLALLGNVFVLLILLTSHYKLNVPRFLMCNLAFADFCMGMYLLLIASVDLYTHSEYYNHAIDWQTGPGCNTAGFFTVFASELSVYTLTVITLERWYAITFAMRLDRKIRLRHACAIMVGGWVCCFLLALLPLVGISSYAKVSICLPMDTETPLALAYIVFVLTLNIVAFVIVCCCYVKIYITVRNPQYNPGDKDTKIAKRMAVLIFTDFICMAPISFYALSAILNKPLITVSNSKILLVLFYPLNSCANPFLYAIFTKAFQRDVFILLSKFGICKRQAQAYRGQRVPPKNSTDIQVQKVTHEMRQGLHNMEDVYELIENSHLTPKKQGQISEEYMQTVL
Summary of the method: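 Agonist-mode screen: TSHR HEK293 cells received test chemicals for half an hour at room temperature, then HTRF cAMP detection reagents for one hour prior to fluorescence measurement. Each chemical ran as a 15-concentration series, triplicated.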

[10] = qHTS assay to identify small molecule agonists of H2AX (AID 1224845; active = well fitted activation curve with a large enough effect in the signal ratio in the repeat runs, not every such curve was filed as active; the % refers to the signal ratio)
Summary of the method: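 Wild-type CHO-K1 cells, plated overnight, exposed 3hr at 37C to 15 concentrations (0.76% DMSO final). Lysed, then HTRF anti-pH2AX (S139) cryptate and anti-H2AX-d2 antibodies, 24 hr room temperature; 665/620 nm emission read.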

[11] = qHTS assay to identify small molecule agonists of the hypoxia (HIF-1) signaling pathway (AID 1224846; active = well fitted activation curve with a large enough effect in the signal ratio in the repeat runs, not every such curve was filed as active; the % refers to the signal ratio)
Summary of the method: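 In ME-180 cells bearing an HRE-bla construct, 17 h treatment with DMSO-dissolved compounds at 37C was followed by CCF4-AM loading to quantify reporter induction.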

[12] = qHTS assay to identify small molecule agonists of H2AX - cell viability counter screen (AID 1224847; calls by dose curve; also: top concentration of the series differs between compounds; nearly all actives have a fitted effect of over 30% in size)
Summary of the method: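 Quantitative HTS viability measurement: CHO-K1 wild-type cells in serum (10% FBS) medium, short 3 hr drug exposure at 37C with 0.76% DMSO, CellTiter-Glo luminescent detection.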

[13] = qHTS assay to identify small molecule antagonists of the estrogen related receptor (ERR) signaling pathway from Tox21 library (AID 1224848); also: nearly all actives have a fitted effect of over 50% in size; also: potency is read from the fitted curve at half-maximal effect
Summary of the method: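 Quantitative high-throughput format: ERR reporter cells (2,000/well) pre-incubated 6 h, treated 18 h at 37 C with compounds in DMSO alongside positive and negative controls, then read by ONE-Glo luminescence.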

[14] = qHTS assay to identify small molecule agonists of the estrogen related receptor (ERR) signaling pathway from Tox21 library (AID 1224849; calls by dose curve; also: nearly all actives have a fitted effect of over 15% in size); conditions: ERR reporter cell line, ONE-Glo luciferase, 18 h; at 92.4 µM (top of the series) unless noted
Summary of the method: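 Reporter cells (ERR, NTP source) treated with Tox21 10K compounds 18 h, 37 C. Readout: ONE-Glo luminescence, 30 min RT.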

[15] = qHTS RealTime-Glo MT Cell Viability Assay in HepG2 cells - 24 hour (AID 1224867); also: nearly all actives have a fitted effect of over 50% in size
Summary of the method: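 qHTS, HepG2, 600 cells/well, RealTime-Glo (NanoLuc + prosubstrate) added with cells; 5 h preincubation; DMSO compound addition; 37 C; luminescence at 0/8/16/24/32/40 h.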

[16] = A CellTox Green Cytotoxicity Assay to monitor cytotoxicity in HEK293 cells - 0 hour (AID 1224869); also: nearly all actives have a fitted effect of over 50% in size
Summary of the method: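 Homogeneous no-lysis format: HEK293 cell suspension mixed with CellTox Green reagent, seeded, incubated 5 h at 37 C/5% CO2, then dosed by pintool with compound in DMSO.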

[17] = qHTS RealTime-Glo MT Cell Viability Assay in HepG2 cells - 40 hour (AID 1224870); also: nearly all actives have a fitted effect of over 50% in size; also: potency is read from the fitted curve at half-maximal effect
Summary of the method: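 HepG2 cells (600/well) mixed with RealTime-Glo MT reagent, settled 5 h at 37 C/5% CO2 before compound addition. Nonlytic NanoLuc luminescence from viable-cell prosubstrate reduction read repeatedly during 40 h treatment at 37 C.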

[18] = qHTS assay to identify small molecule agonists of the constitutive androstane receptor (CAR) signaling pathway - cell viability counter screen (AID 1224836); also: nearly all actives have a fitted effect of over 45% in size
Summary of the method: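 Using CellTiter-Fluor, viability of HepG2 cells harbouring hCAR and CYP2B6-2.2kb was measured following 23 h incubation with a 15-concentration compound series plus PK11195 (0.75 uM final).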

[19] = qHTS assay to identify small molecule agonists of the hypoxia (HIF-1) signaling pathway - cell viability counter screen (AID 1224844; calls by dose curve; also: nearly all actives have a fitted effect of over 50% in size)
Summary of the method: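 Same wells as the HIF-1 reporter screen; ME-180 cells carrying HRE-bla, 17 hr treatment at 37C; CellTiter-Glo luminescence read after 30 min at room temperature.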

[20] = qHTS RealTime-Glo MT Cell Viability Assay in HEK293 cells - 32 hour (AID 1224868)
Summary of the method: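 Assay medium contained NanoLuc luciferase plus cell-permeant prosubstrate, added with HEK293 cells at 600 cells/well. After 5 h at 37 C/5% CO2 compounds were added; plates stayed at 37 C for 40 h with serial luminescence reads.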
% is scaled to controls: 0 for no effect and ±100 for the full control effect.

CC(C)(O)c1ccc(CNC(=O)c2cccnc2Oc2ccc(F)cc2)cc1
inactive: Potency [1] | Potency [2] | Potency [3] | Potency [4] | Potency [6] | Potency [8] | Potency [9] | Potency [10] | Potency [11] | Potency [12] | activity change, positive = activation [14] -45% | Potency [15] | Potency [16] | Potency [17]
active: Potency [5] 27.3 µM | Potency [7] 48.6 µM | Potency [13] 30.6 µM

C=C(C)C(=O)OCC
inactive: Potency [1] | Potency [2] | Potency [18] | Potency [6] | Potency [7] | Potency [9] | Potency [19] | Potency [10] | Potency [11] | Potency [12] | Potency [13] | activity change, positive = activation [14] 5.74% | Potency [15] | Potency [20] | Potency [16] | Potency [17]

COc1ccnc(CS(=O)c2nc3ccc(OC(F)F)cc3[nH]2)c1OC (stereo unspecified)
inactive: Potency [1] | Potency [2] | Potency [3] | Potency [4] | Potency [5] | Potency [6] | Potency [9] | Potency [19] | Potency [11] | Potency [12] | Potency [15] | Potency [20] | Potency [16] | Potency [17]

Clc1ccc2c(c1)CCc1cccnc1C2=C1CCNCC1
inactive: Potency [1] | Potency [2] | Potency [3] | Potency [5] | Potency [19] | Potency [11] | Potency [12] | Potency [16]
active: Potency [17] 23.9 µM

O=C(O)c1ccco1
inactive: Potency [1] | Potency [2] | Potency [3] | Potency [6] | Potency [9] | Potency [19] | Potency [10] | Potency [11] | Potency [12] | Potency [15] | Potency [20] | Potency [16] | Potency [17]

Cc1[nH]c(C)c(Cl)c(=O)c1Cl
inactive: viability change, negative = cytotoxic [1] 0.386% [at 19 µM] | activity change, negative = inhibition [2] -1.3% [at 23.6 µM] | viability change, negative = cytotoxic [18] 3.99% [at 19 µM] | viability change, negative = cytotoxic [6] 12.2% [at 19 µM] | activation [9] 2.76% [at 19 µM] | activity change, negative = cytotoxicity [19] 12.4% [at 15.8 µM] | activation (H2AX phosphorylation) [10] 1.85% [at 31.6 µM] | activation [11] -0.25% [at 15.8 µM] | activity change, negative = cytotoxicity [12] -0.294% [at 31.6 µM] | activity change, negative = cytotoxicity [15] 3.53% [at 15.8 µM] | activity change, negative = cytotoxic [20] -20.8% [at 15.8 µM] | cytotoxicity [16] 2.83% [at 15.8 µM] | activity change, negative = cytotoxic [17] 1.26% [at 15.8 µM]

O=C(O)c1nc(Cl)c(Cl)c(Cl)c1Cl
inactive: Potency [1] | Potency [2] | Potency [3] | Potency [4] | Potency [6] | Potency [7] | Potency [19] | Potency [11] | Potency [12] | Potency [13] | activity change, positive = activation [14] 0.56% | Potency [15] | Potency [16] | Potency [17]
